The nature of test [1]: viability loss in pontine glioma line – cell-based, SU-DIPG-XIII, MIPE5.0, CellTiter-Glo, qHTS, dose response (AID 1347064; cut-off not given, nearly all actives have AC50 up to about 23 µM;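 for AC50: cells exposed to compound for 48 hours before the viability read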). Particulars: CellTiter-Glo ATP luminescence. (In general: Cellular ATP, detected with luciferase, serves as a proxy for viable cell number.)
A short description of test [2]: compounds altering HSF1 focus formation in cells – imaging, Selleck Cancer Library (AID 1347162; in the data active = plate-normalised HSF1 focus index below about 0.46). Particulars: human cells, HSF1 nuclear foci imaging, at 10 µM; SSMD: measured here: HSF1 foci SSMD mean; cell count: measured here: cell number; plate-normalised HSF1 focus index: stronger effect = lower value.
Test [3] in a line: viability loss in pontine glioma line – cell-based, SU-DIPG-XIII, MIPE4.0, CellTiter-Glo, qHTS, dose response (AID 1347061).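 Note: cells exposed to compound for 48 hours before readout.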 The note with it: CellTiter-Glo ATP luminescence.
The target in test [4] is NAD(+) hydrolase SARM1 (Homo sapiens) (UniProt Q6SZW1). The test is described as follows: blocking NAD cleavage by SARM1 SAM-TIR – cell lysate, NAD-Glo luminescence (AID 1508614;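 active = compound whose remaining NAD level is above about 45 nM, limit read from the data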;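 note: higher remaining NAD means stronger inhibition of SARM1 NADase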). The note with it: SAM-TIR HEK293T lysate NADase, at 1 µM, stronger effect = higher value.
Sequence of NAD(+) hydrolase SARM1 (Homo sapiens) (Q6SZW1 whole entry, looked up): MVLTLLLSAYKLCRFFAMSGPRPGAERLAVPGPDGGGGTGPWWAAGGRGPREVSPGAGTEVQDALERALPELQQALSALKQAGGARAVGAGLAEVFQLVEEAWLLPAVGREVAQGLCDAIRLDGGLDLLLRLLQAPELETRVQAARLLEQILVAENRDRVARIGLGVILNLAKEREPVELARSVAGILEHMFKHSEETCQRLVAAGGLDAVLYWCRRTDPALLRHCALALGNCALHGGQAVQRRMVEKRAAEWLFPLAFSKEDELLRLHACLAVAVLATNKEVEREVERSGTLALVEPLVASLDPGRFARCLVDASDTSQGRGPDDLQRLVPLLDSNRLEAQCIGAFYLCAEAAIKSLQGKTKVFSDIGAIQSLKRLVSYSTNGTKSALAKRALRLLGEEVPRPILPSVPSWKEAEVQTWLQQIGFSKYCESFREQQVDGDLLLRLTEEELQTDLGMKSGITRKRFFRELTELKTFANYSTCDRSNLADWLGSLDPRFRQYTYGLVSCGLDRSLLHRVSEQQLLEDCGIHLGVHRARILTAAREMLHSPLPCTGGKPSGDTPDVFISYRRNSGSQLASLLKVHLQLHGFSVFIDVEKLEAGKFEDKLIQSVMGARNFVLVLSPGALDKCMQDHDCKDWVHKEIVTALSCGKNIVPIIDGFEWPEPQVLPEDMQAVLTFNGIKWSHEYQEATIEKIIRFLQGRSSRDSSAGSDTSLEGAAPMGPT

Records with an inconclusive call do not appear. The source made the active and inactive calls. Unless noted, no cut-off is given here; in the data, nearly all actives have AC50 up to about 37 µM.

In general, AC50 refers to the concentration giving half of the maximal activity seen. `COc1cc(NCc2ccc3nc(N)nc(N)c3c2C)cc(OC)c1OC`: the AC50 in test [1] was 7.42 µM (active).
Turning to `O=C(O)c1nc(=O)[nH]c(=O)[nH]1`, the call in test [1] was inactive.
Consider `C#Cc1cccc(Nc2ncnc3cc(OCCOC)c(OCCOC)cc23)c1`, for which, in test [2], the SSMD is 2.72, the cell count amounted to 6730 and the plate-normalised HSF1 focus index was 1.14 (inactive).
On to `C=CCc1cc(OC)c(O)c(C(=O)NCCO)c1`, for which the outcome in test [3] was inactive.
Take `NC(=O)Cc1cccc(C(=O)c2ccccc2)c1N`: the molecule was called inactive in test [3].
Consider `C[C@@H]1C[C@H]2[C@@H]3CCC4=CC(=O)C=C[C@]4(C)[C@@]3(Cl)[C@@H](O)C[C@]2(C)[C@@]1(OC(=O)c1ccco1)C(=O)CCl`, for which the remaining NAD in test [4] is 10 nM (inactive).
Turning to `COc1cc(Nc2c(C#N)cnc3cc(OCCCN4CCN(C)CC4)c(OC)cc23)c(Cl)cc1Cl`, in test [2], the SSMD is -18.3, the cell count came out at 5030 and the plate-normalised HSF1 focus index was 0.345 (active).
On to `CN1C[C@H]2c3ccccc3Oc3ccc(Cl)cc3[C@@H]2C1`, for which the result in test [3] was inactive.
Take `CCCCC(CC)COC(=O)C(C#N)=C(c1ccccc1)c1ccccc1` (centres undefined): the remaining NAD in test [4] was 10 nM (inactive).
Take `CC(=O)O[C@@]12CO[C@@H]1C[C@H](O)[C@@]1(C)C(=O)[C@H](O)C3=C(C)[C@@H](OC(=O)[C@H](O)[C@@H](NC(=O)OC(C)(C)C)c4ccccc4)C[C@@](O)([C@@H](OC(=O)c4ccccc4)[C@H]21)C3(C)C`: the outcome in test [1] was inactive. Further, the remaining NAD in test [4] is 10 nM (inactive).
For `CCCCCCCCOc1ccccc1C(=O)Nc1ccc(C(=O)OCC[N+](C)(CC)CC)cc1`, the result in test [3] was inactive.
Same read-out and setting: the same measure for `COc1cccc(N(C)C(=S)Oc2ccc3c(c2)CCCC3)n1`: “inactive”.
As for `CC(C)(C)C(=O)OCOP(=O)(COCCn1cnc2c(N)ncnc21)OCOC(=O)C(C)(C)C`, the figures for the half-maximal activity concentration (AC50) in test [3] and in test [1] were 20.9 µM (active) and 18.6 µM (active), respectively.

Values taken from PubChem BioAssay.
